Consider 48 compounds from PubChem BioAssay AID2685 (National Center for Advancing Translational Sciences (NCATS), 2010).

The structures appear in SMILES notation. About 2,100 (0.66%) of roughly 320,000 compounds were called active. Inconclusive results (about 53%) are left out. Calls come from the whole dose curve; as a rule, active = well fitted inhibition curve with a large enough effect in the signal ratio, with a control signal flat (not every such curve was filed as active); inconclusive = small, poorly fitted or top-dose-only effect, or effect the other way, or a change in a side signal; inactive = flat fitted curve, though single readings scatter; the % refers to the signal ratio. The sample as a whole holds a higher share of actives than the screen did.
Potency is the fitted concentration of half-maximal effect.

The nature of this assay: qHTS Assay for Lipid Storage Modulators in Drosophila S3 Cells.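 For cell number change: cells counted by Cell Tracker Red CMTPX staining in the red channel.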 As to conditions: BODIPY lipid droplet fluorescence, 18-24 h, cells fed with added oleic acid; cell number change: measured here: cell count max response; series mostly up to 46.1 µM. Put shortly: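 Laser-scanning cytometry quantifies lipid droplet accumulation (500–530 nm total intensity; droplet/cell object ratio) in oleic acid-fed (400 uM added) Drosophila S3 cells treated with a concentration series. 20 uM Triacsin C defined 100% inhibition.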
`CC(C)(C)NC(=O)COC(=O)c1ccccc1Oc1ccccc1`: the Potency result was “inactive”.

As for `CN(C)S(=O)(=O)c1cccc(NC(=O)COC(=O)C2(c3ccccc3F)CCCC2)c1`, the Potency was 8.2 µM (active) and the cell number change was -25.4%. Regarding `Cc1nnnn1/C(=C\c1ccccc1)C(=O)OCC(=O)Nc1cccc(S(=O)(=O)N(C)C)c1`, the Potency is 3.66 µM (active) and the cell number change is -25%.

Turning to `CN(C)S(=O)(=O)c1cccc(NC(=O)COC(=O)CNC(=O)c2ccccc2F)c1`, the Potency result was “inactive”. Regarding `CC(=O)c1ccccc1NC(=O)COC(=O)c1ccccc1NC(=O)c1ccccc1`, the Potency result was “inactive” and the cell number change was -15%. On the same counts, the results for `COc1ccc(C2N(c3ccc4c(c3)OCCO4)C(=O)C2(F)F)cc1OC` (stereo not given) are “inactive” and -17.8%. For `Cc1c(Cl)cccc1NC(=O)NCc1ccc(F)cc1`, in that order: “inactive” and 3.73%.

Take `COc1cccc(-c2noc(C3CCCN(C(=O)c4cccc(F)c4)C3)n2)c1` (stereo not given): the Potency entry was “inactive” and the cell number change is -8.07%. Take `CCOc1ccc(N(CC(=O)Nc2ccc(C)c(C)c2)S(=O)(=O)c2c(C)[nH]c(=O)[nH]c2=O)cc1`: the Potency entry was “inactive” and the cell number change was 10.2%. `CCC(C)NC(=O)C(=O)NCc1ccncc1` (stereo not given): the Potency result was “inactive” and the cell number change is -9.14%. Consider `CCc1ccc2oc(C(=O)N3CCN(C)CC3)cc(=O)c2c1`, for which the Potency entry is “inactive” and the cell number change came out at 14.4%.

As to `O=C1/C(=C/c2cccnc2)CCC/C1=C\c1cccnc1`, the Potency was 14.6 µM (active) and the cell number change is -13.8%.

Take `O=C1/C(=C/c2cccnc2)CC/C1=C\c1cccnc1`: the Potency result was “inactive” and the cell number change was -4.02%. For `CC(C)/C=C1\CC/C(=C\c2cccnc2)C1=O`, the Potency result is “inactive” and the cell number change was -13.9%. On the same counts, the results for `CC1C/C(=C/c2cccs2)C(=O)/C(=C/c2cccs2)C1` (stereo not given) are “inactive” and -17.9%. For `CC1C/C(=C\c2cccnc2)C(=O)/C(=C/c2cccnc2)C1` (stereo not given), in that order: 5.17 µM (active) and -29%. On the same counts, the results for `O=C1/C(=C/c2cccnc2)Cc2ccc(Cl)cc21` are “inactive” and 24.8%. As for `CN(C)c1cccc(C(=O)NNC(=O)NC2CCCCC2)c1`, the Potency entry was “inactive” and the cell number change was -5.42%. On the same counts, the results for `Cc1cccc2cc(CN(CC3CCCO3)S(=O)(=O)c3ccccc3)c3nnnn3c12` (stereo not given) are “inactive” and 3.31%.

Consider `CC(CC(=O)Nc1cccc(F)c1)S(=O)(=O)c1ccc2c(c1)NC(=O)CO2` (stereo not given), for which the Potency result was “inactive” and the cell number change is 6.92%.

For `COc1ccc(NC(=O)C2CCCN2c2nn3c(=O)cc(C)nc3s2)cc1` (stereo not given), the Potency result was “inactive” and the cell number change was 13.8%. On to `COc1ccc(CCN(C)CC(O)COC(c2ccc(F)cc2)c2ccc(F)cc2)cc1OC` (stereo not given), for which the Potency result was “inactive” and the cell number change amounted to -8.84%. Turning to `CCCOc1cccc(C2/C(=C(\O)c3ccc4c(c3)OCCO4)C(=O)C(=O)N2CCCn2ccnc2)c1` (stereo not given), the Potency result is “inactive” and the cell number change stood at -8.73%. Regarding `Cc1c(C(N)=O)sc2ncn(CC(=O)N(C)C3CCCCC3)c(=O)c12`, the Potency result was “inactive” and the cell number change is 7.26%. For the compound `O=C(NC1CCCC1)C(c1ccccc1)N(Cc1cccnc1)C(=O)Cc1cccs1` (stereo not given), the Potency entry is “inactive” and the cell number change was -1.03%.

Turning to `CC(C)N1C/C(=C/c2ccsc2)C(=O)/C(=C/c2ccsc2)C1`, the Potency is 14.6 µM (active) and the cell number change was -15.9%.

Take `COCc1cc(C)nc(SCC(=O)Nc2ccccc2N2CCOCC2)c1C#N`: the Potency is 13 µM (active) and the cell number change worked out at -22.4%.

Take `CC(C)c1nnc(NC(=O)c2ccc3ccccc3c2)s1`: the Potency entry was “inactive” and the cell number change came out at -0.433%. For the compound `COc1cccc(OC)c1NC(=O)C1CCCN1C(=O)NCc1ccccc1` (stereo not given), the Potency was 29.1 µM (active) and the cell number change was found to be -20.9%.

With `C[C@H](NC(=O)[C@H]1N2C(=O)c3ccccc3C2SC1(C)C)C(=O)N1CCC[C@H]1C(=O)O` (stereo not given in full), the Potency entry is “inactive”. As to `Cc1ccccc1CNS(=O)(=O)c1c(C)[nH]c(C)c1C(=O)N1CCCCC1`, the Potency result is “inactive” and the cell number change turned out to be -3.58%.

Consider `CC1(C)CC(=O)C2=C(C1)OC(N)=C(C#N)C2c1ccsc1` (stereo not given), for which the Potency entry was “inactive”.

With `Cc1ccc(-c2ccccc2NC(=O)CS(=O)CC(=O)Nc2ccc(C)c(Cl)c2)o1` (stereo not given), the Potency was 23.1 µM (active) and the cell number change was -13%. For the compound `O=C(O)c1cc(-c2cccnc2)nc2ccc(Br)cc12`, the Potency entry is “inactive” and the cell number change amounted to 9.56%. For `COc1ccc(OC)c(S(=O)(=O)NNC(=S)Nc2ccc3c(c2)OCO3)c1`, the Potency entry was “inactive” and the cell number change turned out to be 5.94%. On the same counts, the results for `O=C(NNC(=O)C1CC1)c1cc(Cl)nc2ccccc12` are “inactive” and 13.7%. For `COc1cc2c(cc1OC)C(c1cccc([N+](=O)[O-])c1)NC(=O)C2` (stereo not given), in that order: “inactive” and -2.94%.

For the compound `O=C(CS(=O)(=O)c1ccccc1)N1CCCCC1`, the Potency entry is “inactive” and the cell number change was 17.3%. Take `CNS(=O)(=O)c1ccc(NC(=O)c2cncc(Br)c2)cc1`: the Potency result was “inactive”.

As to `O=C(c1ccc(Cl)c(F)c1F)N1CCCC1`, the Potency result was “inactive”.

In the case of `CCCn1c(N)c(C(=O)CN(C)CC(=O)Nc2c(Cl)cccc2Cl)c(=O)[nH]c1=O`, the Potency result is “inactive” and the cell number change was -5.76%. For `CC(=O)c1cccc(NS(=O)(=O)c2ccc(N/C=C/C(=O)c3ccc(F)cc3)cc2)c1`, in that order: “inactive” and -28.4%. `Cc1ccc(OCc2nnc(SCC(=O)NC3CCCCC3)n2C)cc1`: the Potency result was “inactive” and the cell number change stood at 20.5%. On to `CCOC(=O)c1ccc(NC(=O)Cn2c(=O)oc3ccccc32)cc1`, for which the Potency entry was “inactive” and the cell number change came out at 2.64%. Take `COc1ccc(CNC(=O)C2CCCN(S(=O)(=O)c3cnc[nH]3)C2)cc1` (stereo not given): the Potency was 8.2 µM (active) and the cell number change is -8.84%. For `COc1cccc(C2=NOC(C(=O)Nc3ccc4c(c3)OCO4)C2)c1` (stereo not given), in that order: “inactive” and 7.67%. For `Cc1c(Br)cc(C(=O)NC2CCCCC2)c(C)c1C`, in that order: “inactive” and -1.86%. With `CCCNC(=O)c1oc2ccc3c(c2c1C)C(O)CC(C)(C)O3` (stereo not given), the Potency result is “inactive” and the cell number change turned out to be 11.7%.
